From the supplement of paper PMC7411054
Where a name gives a salt, the structure may show the parent alone.

What was measured:
Assay in all cases: phenotypically active (imaging signature differs from DMSO and reproducible) at any of 0.3-9 uM (binary (1 = active, 0 = inactive)); higher = active
Conditions in all cases: treatment time: 24 h
A549-ACTB-RAB5A = tested on: A549-ACTB-RAB5A
Method in brief: (§1)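 Cells from fifteen gene-edited reporter lines (A549, HepG2 and WPMY1) were treated for 24 h at 0.3, 1, 3 or 9 µM and imaged live, four wells per condition. Features were normalised per well to solvent control wells. A condition deviated if ≥3 of 4 wells passed the 95th percentile of control Euclidean distances and was reproducible if its median replicate Pearson correlation beat the 95th percentile of non-replicates; phenotypic activity needed both.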

A549-CANX-COX4 = tested on: A549-CANX-COX4
Method in brief: as §1

A549-GM130-SQSTM1 = tested on: A549-GM130-SQSTM1
Method in brief: as §1

A549-TP53BP1-CLTA = tested on: A549-TP53BP1-CLTA
Method in brief: as §1

A549-TUBA1B-RELA = tested on: A549-TUBA1B-RELA
Method in brief: as §1

HepG2-ACTB-RAB5A = tested on: HepG2-ACTB-RAB5A
Method in brief: as §1

HepG2-CANX-COX4 = tested on: HepG2-CANX-COX4
Method in brief: as §1

HepG2-GM130-SQSTM1 = tested on: HepG2-GM130-SQSTM1
Method in brief: as §1

HepG2-TP53BP1-CLTA = tested on: HepG2-TP53BP1-CLTA
Method in brief: as §1

HepG2-TUBA1B-RELA = tested on: HepG2-TUBA1B-RELA
Method in brief: as §1

WPMY1-ACTB-RAB5A = tested on: WPMY1-ACTB-RAB5A
Method in brief: as §1

WPMY1-CANX-COX4 = tested on: WPMY1-CANX-COX4
Method in brief: as §1

WPMY1-GM130-SQSTM1 = tested on: WPMY1-GM130-SQSTM1
Method in brief: as §1

WPMY1-TP53BP1-CLTA = tested on: WPMY1-TP53BP1-CLTA
Method in brief: as §1

WPMY1-TUBA1B-RELA = tested on: WPMY1-TUBA1B-RELA
Method in brief: as §1

Measured: phenotypically active

OC[C@H]1NC[C@H](O)[C@@H](O)[C@@H]1O [1-Deoxynojirimycin]
inactive: A549-ACTB-RAB5A 0 | A549-CANX-COX4 0 | A549-GM130-SQSTM1 0 | A549-TP53BP1-CLTA 0 | A549-TUBA1B-RELA 0 | HepG2-ACTB-RAB5A 0 | HepG2-CANX-COX4 0 | HepG2-GM130-SQSTM1 0 | HepG2-TP53BP1-CLTA 0 | HepG2-TUBA1B-RELA 0 | WPMY1-ACTB-RAB5A 0 | WPMY1-CANX-COX4 0 | WPMY1-GM130-SQSTM1 0 | WPMY1-TP53BP1-CLTA 0 | WPMY1-TUBA1B-RELA 0

CC1Cc2ccccc2N1NC(=O)c1ccc(Cl)c(S(N)(=O)=O)c1 (stereo not given) [indapamide]
inactive: A549-ACTB-RAB5A 0 | A549-CANX-COX4 0 | A549-GM130-SQSTM1 0 | A549-TP53BP1-CLTA 0 | A549-TUBA1B-RELA 0 | HepG2-ACTB-RAB5A 0 | HepG2-CANX-COX4 0 | HepG2-GM130-SQSTM1 0 | HepG2-TP53BP1-CLTA 0 | HepG2-TUBA1B-RELA 0 | WPMY1-ACTB-RAB5A 0 | WPMY1-CANX-COX4 0 | WPMY1-GM130-SQSTM1 0 | WPMY1-TP53BP1-CLTA 0 | WPMY1-TUBA1B-RELA 0

C[C@H]1[C@H](C)CC[C@]2(C(=O)O[C@@H]3O[C@H](CO[C@@H]4O[C@H](CO)[C@@H](O[C@@H]5O[C@@H](C)[C@H](O)[C@@H](O)[C@H]5O)[C@H](O)[C@H]4O)[C@@H](O)[C@H](O)[C@H]3O)CC[C@]3(C)C(=CC[C@@H]4[C@@]5(C)C[C@@H](O)[C@H](O)[C@@](C)(CO)[C@@H]5CC[C@]43C)[C@H]12 [Asiaticoside]
inactive: A549-ACTB-RAB5A 0 | A549-CANX-COX4 0 | A549-GM130-SQSTM1 0 | A549-TP53BP1-CLTA 0 | A549-TUBA1B-RELA 0 | HepG2-ACTB-RAB5A 0 | HepG2-CANX-COX4 0 | HepG2-GM130-SQSTM1 0 | HepG2-TP53BP1-CLTA 0 | HepG2-TUBA1B-RELA 0 | WPMY1-ACTB-RAB5A 0 | WPMY1-CANX-COX4 0 | WPMY1-GM130-SQSTM1 0 | WPMY1-TP53BP1-CLTA 0 | WPMY1-TUBA1B-RELA 0

CC(=O)N[C@@H]1[C@@H](O[C@H](C)C(=O)O)[C@H](O)[C@@H](CO)O[C@@H]1O [Muramic acid, N-acetyl]
inactive: A549-ACTB-RAB5A 0 | A549-CANX-COX4 0 | A549-GM130-SQSTM1 0 | A549-TP53BP1-CLTA 0 | A549-TUBA1B-RELA 0 | HepG2-ACTB-RAB5A 0 | HepG2-CANX-COX4 0 | HepG2-GM130-SQSTM1 0 | HepG2-TP53BP1-CLTA 0 | HepG2-TUBA1B-RELA 0 | WPMY1-ACTB-RAB5A 0 | WPMY1-CANX-COX4 0 | WPMY1-GM130-SQSTM1 0 | WPMY1-TP53BP1-CLTA 0 | WPMY1-TUBA1B-RELA 0

CC[C@]12CCCN3CCc4c(n(c5ccccc45)[C@@](O)(C(=O)OC)C1)[C@@H]32 [Vincamine]
inactive: A549-ACTB-RAB5A 0 | A549-CANX-COX4 0 | A549-GM130-SQSTM1 0 | A549-TP53BP1-CLTA 0 | A549-TUBA1B-RELA 0 | HepG2-ACTB-RAB5A 0 | HepG2-CANX-COX4 0 | HepG2-GM130-SQSTM1 0 | HepG2-TP53BP1-CLTA 0 | HepG2-TUBA1B-RELA 0 | WPMY1-ACTB-RAB5A 0 | WPMY1-CANX-COX4 0 | WPMY1-GM130-SQSTM1 0 | WPMY1-TP53BP1-CLTA 0 | WPMY1-TUBA1B-RELA 0

O=C(O)CCN(O)C(=O)CCCCCCCCC1CC1
inactive: A549-ACTB-RAB5A 0 | A549-CANX-COX4 0 | A549-GM130-SQSTM1 0 | A549-TP53BP1-CLTA 0 | A549-TUBA1B-RELA 0 | HepG2-ACTB-RAB5A 0 | HepG2-CANX-COX4 0 | HepG2-GM130-SQSTM1 0 | HepG2-TP53BP1-CLTA 0 | HepG2-TUBA1B-RELA 0 | WPMY1-ACTB-RAB5A 0 | WPMY1-CANX-COX4 0 | WPMY1-GM130-SQSTM1 0 | WPMY1-TP53BP1-CLTA 0 | WPMY1-TUBA1B-RELA 0

O=C(O)c1cc(/N=N/c2ccc(S(=O)(=O)Nc3ccccn3)cc2)ccc1O [Sulfasalazine]
inactive: A549-ACTB-RAB5A 0 | A549-CANX-COX4 0 | A549-GM130-SQSTM1 0 | A549-TP53BP1-CLTA 0 | A549-TUBA1B-RELA 0 | HepG2-ACTB-RAB5A 0 | HepG2-CANX-COX4 0 | HepG2-GM130-SQSTM1 0 | HepG2-TP53BP1-CLTA 0 | HepG2-TUBA1B-RELA 0 | WPMY1-ACTB-RAB5A 0 | WPMY1-CANX-COX4 0 | WPMY1-GM130-SQSTM1 0 | WPMY1-TP53BP1-CLTA 0 | WPMY1-TUBA1B-RELA 0

O=C(O)c1c(Sc2ccccc2)c2cc(Cl)ccc2n1Cc1ccc(Cl)cc1
inactive: A549-ACTB-RAB5A 0 | A549-CANX-COX4 0 | A549-GM130-SQSTM1 0 | A549-TP53BP1-CLTA 0 | A549-TUBA1B-RELA 0 | HepG2-ACTB-RAB5A 0 | HepG2-CANX-COX4 0 | HepG2-GM130-SQSTM1 0 | HepG2-TP53BP1-CLTA 0 | HepG2-TUBA1B-RELA 0 | WPMY1-ACTB-RAB5A 0 | WPMY1-CANX-COX4 0 | WPMY1-GM130-SQSTM1 0 | WPMY1-TP53BP1-CLTA 0 | WPMY1-TUBA1B-RELA 0

COC(=O)c1c(-c2cc(OC)c(OC)c(OC)c2)c2ccnc(OCc3ncccn3)c2c(=O)n1Cc1ccnc(C)c1 [T 0156 hydrochloride]
inactive: A549-ACTB-RAB5A 0 | A549-CANX-COX4 0 | A549-GM130-SQSTM1 0 | A549-TP53BP1-CLTA 0 | A549-TUBA1B-RELA 0 | HepG2-ACTB-RAB5A 0 | HepG2-CANX-COX4 0 | HepG2-GM130-SQSTM1 0 | HepG2-TP53BP1-CLTA 0 | HepG2-TUBA1B-RELA 0 | WPMY1-ACTB-RAB5A 0 | WPMY1-CANX-COX4 0 | WPMY1-GM130-SQSTM1 0 | WPMY1-TP53BP1-CLTA 0 | WPMY1-TUBA1B-RELA 0

Cc1c(-c2ccccc2)oc2c(C(=O)OCCN3CCCCC3)cccc2c1=O [flavoxate]
inactive: A549-ACTB-RAB5A 0 | A549-CANX-COX4 0 | A549-GM130-SQSTM1 0 | A549-TP53BP1-CLTA 0 | A549-TUBA1B-RELA 0 | HepG2-ACTB-RAB5A 0 | HepG2-CANX-COX4 0 | HepG2-GM130-SQSTM1 0 | HepG2-TP53BP1-CLTA 0 | HepG2-TUBA1B-RELA 0 | WPMY1-ACTB-RAB5A 0 | WPMY1-CANX-COX4 0 | WPMY1-GM130-SQSTM1 0 | WPMY1-TP53BP1-CLTA 0 | WPMY1-TUBA1B-RELA 0
